Compounds with a hit are over-represented: about 21% of the library has one in this group of screens.
RORgamma inh: qHTS for inhibitors of ROR gamma transcriptional activity. Nuclear receptor ROR-gamma (Mus musculus), P51450. Drosophila S2 Gal4-RORgamma UAS-luciferase reporter, 20 h. Potency, µM (highest dose often 53.6 µM), inactives show at the highest dose activity change, negative = inhibition, actives largely listed as inhibitors. 5.4% of 310,000 active. AID 2551, 2010; further: potency means the concentration at half of the fitted maximal effect; nearly all actives have a fitted effect of over 60% in size
Target sequence (P51450 whole entry, looked up, the tested form may be a part): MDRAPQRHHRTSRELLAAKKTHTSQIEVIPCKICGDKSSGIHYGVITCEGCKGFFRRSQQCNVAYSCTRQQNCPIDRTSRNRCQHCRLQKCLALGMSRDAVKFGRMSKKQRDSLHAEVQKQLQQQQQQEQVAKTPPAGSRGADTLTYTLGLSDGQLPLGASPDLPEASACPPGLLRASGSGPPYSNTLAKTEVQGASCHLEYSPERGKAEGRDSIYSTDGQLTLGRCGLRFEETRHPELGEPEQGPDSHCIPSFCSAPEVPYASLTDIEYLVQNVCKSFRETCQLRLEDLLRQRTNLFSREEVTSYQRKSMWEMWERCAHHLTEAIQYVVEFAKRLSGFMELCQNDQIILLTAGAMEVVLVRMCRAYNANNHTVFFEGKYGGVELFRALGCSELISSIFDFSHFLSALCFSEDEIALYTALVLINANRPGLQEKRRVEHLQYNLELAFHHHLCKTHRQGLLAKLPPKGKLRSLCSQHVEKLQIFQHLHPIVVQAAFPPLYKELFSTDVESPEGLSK
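Schneider cells (Drosophila), stable Gal4 DBD–ROR gamma + UAS-luc; 1 hr cmpd preincubation; Cu2+ induction 700 uM final; 20 hr ambient; luminescence.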
ELG1 DNA repair: qHTS screen for small molecules that inhibit ELG1-dependent DNA repair in human embryonic kidney (HEK293T) cells expressing luciferase-tagged ELG1; 2.3% of 330,000 active; Potency, µM (doses to about 46.1 µM), without a hit: top-dose activity change, negative = inhibition, actives largely listed as inhibitors; HEK293T ELG1-luciferase reporter, luminescence, 16 h; DNA damage induced by 5-fluorouridine; further: potency means the concentration at half of the fitted maximal effect; nearly all actives have a fitted effect of over 55% in size
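HEK293T cells expressing luciferase-tagged ELG1 (2,000/well) received 5-Fluorouridine plus compound or DMSO for 16 hr at 37 °C. Luciferase was read by ONE-Glo luminescence after 30 min at room temperature.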
TDP1 cell CPT: qHTS for Inhibitors of human tyrosyl-DNA phosphodiesterase 1 (TDP1): qHTS in cells in presence of CPT. chicken DT40 Tdp1-/-;hTDP1 cells + 20 nM CPT, ATP luminescence, 48 h. Potency, µM (highest dose often 46.2 µM), without a hit: at the top dose activity change, negative = growth inhibition, most hits filed as inhibitors. 12% of 420,000 active; further: potency means the concentration at half of the fitted maximal effect; nearly all actives have a fitted effect of over 55% in size
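Chicken DT40 Tdp1-/- cells complemented with human TDP1, 400 cells/well, exposed to compounds plus 20 nM camptothecin for at least 48 h at 37 C; viability read as ATP content by CellTiter-Glo luminescence.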
IL-1B inflam inh: qHTS for Inhibitors of Inflammasome Signaling: IL-1-beta AlphaLISA Primary Screen | THP-1 LPS/ATP IL-1B secretion, AlphaLISA, 16 h; hits give low values | activity change, % at 57.5 µM | 4.7% of 360,000 active | AID 743279, 2014; in the data active means activity change below about -50%; inconclusive means mostly about -30% to -49%
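Secreted IL-1B measured by AlphaLISA bead assay after 16 h compound exposure of THP-1 cells; compounds (final up to 57.5 uM) added 1 h before LPS (250 ng/mL) and ATP (1.25 mM) stimulation; lower signal means less secretion.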
VP16 counter: VP16 counterscreen qHTS for inhibitors of ROR gamma transcriptional activity | Drosophila S2 Gal4-VP16 UAS-luciferase, luminescence, 20 h | Potency, µM (top dose mostly 53.6 µM), without a hit: top-dose activity, negative = inhibition, hits mostly inhibitors | 3.5% of 310,000 active | AID 2546, 2010;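 further: Gal4-VP16 expression switched on by copper sulfate through the metallothionein promoter; potency means the concentration at half of the fitted maximal effect; nearly all actives have a fitted effect of over 50% in size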
TDP1 cell noCPT: qHTS for Inhibitors of human tyrosyl-DNA phosphodiesterase 1 (TDP1): qHTS in cells in absence of CPT; 15% of 420,000 active; AID 686978, 2013; DT40 Tdp1-/- hTDP1 cells, no CPT, ATP luminescence, 48 h; Potency, µM (series often up to 46.2 µM), for inactives: top-dose activity change, negative = growth inhibition, most hits filed as inhibitors; further: potency means the concentration at half of the fitted maximal effect; nearly all actives have a fitted effect of over 55% in size
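Luminescent ATP content (CellTiter-Glo) served as the growth readout. Knockout chicken DT40 cells expressing human TDP1 were exposed to compounds without camptothecin for a minimum 48 hr at 37 °C.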
Active calls of the source: *; u = inconclusive; x = no result given; [ ] = dose if it differs, or a comment. Unless noted, the call rests on the fitted dose curve; in most records, active means well fitted curve in the direction sought with a large enough effect; inconclusive means small, poorly fitted or top-dose-only effect, or another doubt; inactive means no such curve, though single readings can be large; an effect the other way counts as inactive or inconclusive. On the % scale 0 is the no-effect control and ±100 the full control effect.

SMILES | RORgamma inh | ELG1 DNA repair | TDP1 cell CPT | IL-1B inflam inh | VP16 counter | TDP1 cell noCPT
O=C(N1CCN(c2ccccn2)CC1)N1c2ccccc2Sc2ccccc21 | 9.9% | 0.0% | 0.731µM* | 34.1 | -23.8% | 0.92µM*
O=C1CC(c2ccccc2)Sc2ccccc2N1 (stereo unspecified) | 12.2% | u | 13µM* | 0.0 | -2.8% | 10.3µM*
O=C(O)c1ccc2c(=O)n3c(nc2c1)/C(=C/c1ccc(C(F)(F)F)cc1)CC3 | u | -3.0% | -19.7% | 12.8 | -13.6% | 2.0%
O=C(O)CSc1nc(C(F)(F)F)cc(=O)n1-c1ccccc1 | 1.7% | 1.0% | 1.7% | -5.1 | -10.0% | -13.1%
CC(=O)c1c(C)[nH]c(C(=O)OCc2ccccc2)c1C | 13.6% | u | u | -2.6 | -13.9% | 20.6µM*
CCOc1ccc(NC(=S)Nc2ccc(OCC)cc2)cc1 | 10µM* | 1.0% | 5.5% | -80.4* | -29.9% | -16.0%
CCOC(=O)c1cc(=O)n2c(nc3ccccc32)[nH]1 | x | u | -24.2% | 26.2 | x | -25.2%
Cc1ccc(-n2nc(C(=O)Nc3ccc(C)c(F)c3)c3c4ccccc4n(C)c3c2=O)cc1 | x | x | 2.7% | x | x | 0.3%
Cc1ccc(-c2ccccc2NC(=O)CCl)o1 | 48.4% | 0.2% | 14.6µM* | -59.1* | -1.0% | 20.6µM*
Cc1ccc2c(c1)C(=O)CC(c1ccccc1)S2 (stereo unspecified) | x | x | -28.8% | -5.9 | x | -25.8%
Cc1ccc2cc(CN(C(=O)c3ccco3)c3ccccc3)c(=O)[nH]c2c1 | 43.0% | u | u | -19.1 | -5.7% | -52.2%
Cc1noc(C)c1S(=O)(=O)N1CCC(C(=O)O)CC1 | x | 28.8% | 9.0% | 9.1 | x | 1.7%
CC(O)(c1ccccc1)c1nc(-c2ccncc2)cs1 (stereo unspecified) | x | x | 4.11µM* | -0.6 | x | u
Cc1c(OCC(=O)C(C)(C)C)ccc2c3c(c(=O)oc12)CCCC3 | u | -27.6% | u | -1.9 | -5.0% | 16.4µM*
CCCCc1ccc(NC(=S)NCCO)cc1 | u | 6.4% | 9.2% | 19.1 | 6.5% | -1.3%
COc1ccc(-c2nc3cnc(N(C)C)nc3n(Cc3ccc(F)cc3)c2=O)cc1 | 16.6% | x | -8.0% | x | -8.1% | -0.6%
COCCNC(=O)/C(C#N)=C/c1cccc(NC(=O)c2ccccc2Cl)c1 | 36.5% | u | u | -8.3 | 2.2% | u
O=S(=O)(NCc1ccccn1)c1ccccc1 | -31.6% | 11.8% | 10.4% | 0.0 | -1.9% | 17.1%
CC1CN(S(=O)(=O)c2ccc(C(=O)Nc3ccccc3F)cc2)CC(C)O1 (stereo unspecified) | x | -21.3% | -15.0% | -10.7 | x | 4.4%
Cc1ccc(S(=O)(=O)N2C[C@H]3C(=O)C[C@@H](c4ccc(Cl)cc4)N(S(=O)(=O)c4ccc(C)cc4)[C@H]3C[C@H]2c2ccccc2)cc1 | x | x | -3.9% | -0.1 | x | -0.1%
CN1CCN(C2=Nc3ccccc3Sc3ccc(Cl)cc32)CC1 | 7.0%[10 µM] | x | u | x | -13.2% | 10.6µM*
COC(=O)c1cc(COc2ccc3oc(C)c(C(=O)OC)c3c2)c(C)o1 | 10.8% | u | u | 3.9 | -2.7% | u
CCCCN(CC)CCNC(=O)c1cc2c(=O)n(C)c3ccccc3c2n1C | -2.0% | u | 18.4µM* | -80.0* | 0.3% | 14.6µM*
Cc1sc(NC(=O)C2CSC3(C)CCC(=O)N23)nc1-c1ccc(F)cc1 (stereo unspecified) | 20.0% | 18.3µM* | 14.6µM* | 0.0 | 0.8% | 18.4µM*
COc1ccccc1CN(Cc1cc2c(C)ccc(C)c2[nH]c1=O)Cc1nnnn1Cc1ccco1 | 4.9%[0.365 µM] | 18.4µM* | 23.1µM* | -70.4* | x | 18.4µM*
SMILES | RORgamma inh | ELG1 DNA repair | TDP1 cell CPT | IL-1B inflam inh | VP16 counter | TDP1 cell noCPT
O=C(O)c1ccc(N2C(=O)c3[nH]nc(-c4ccccc4)c3C2c2ccccc2)cc1 (stereo unspecified) | 9.2% | 4.3% | -0.3% | 0.0 | -15.9% | -0.7%
Cc1ccc(-c2[nH]c(-c3ccccc3)nc2SCC(=O)NCC2CCCO2)cc1 (stereo unspecified) | 0.1% | u | 14.6µM* | -17.4 | u | 23.1µM*
COCCn1c(=O)[nH]c2cc(C(=O)N3CCN(Cc4ccc5c(c4)OCO5)CC3)ccc2c1=O | x | x | -29.6% | 12.6 | x | -1.8%
CC(O)(c1cccc(F)c1)c1nc(-c2cc3ccccc3o2)cs1 (stereo unspecified) | x | x | u | 27.0 | x | 23.1µM*
C=C(NC(=O)C(=C)NC(=O)c1csc(C2=NC3c4csc(n4)C4NC(=O)c5csc(n5)C(C(C)(O)C(C)O)NC(=O)C5CSC(=N5)/C(=C/C)NC(=O)C(C(C)O)NC(=O)c5csc(n5)C3(CC2)NC(=O)C(C)NC(=O)C(=C)NC(=O)C(=C)NC(=O)C(C(C)C)NC2C=Cc3c(C(C)O)cc(nc3C2O)C(=O)OC4C)n1)C(N)=O (stereo unspecified) | x | x | 1.03µM* | -67.2* | x | 0.92µM*
C[C@H]1CN=C(Nc2ccccc2)N1CCc1ccccc1 | x | 1.6% | -12.0% | 3.0 | x | -10.3%
Cc1ccccc1C(=O)Nc1cccc(OCc2cc(=O)n3c4c(sc3n2)CCCC4)c1 | x | x | -19.6% | x | x | -24.7%
CC(Oc1ccc(Cl)cc1)C(=O)NNC(=S)NC(=O)c1ccco1 (stereo unspecified) | 12.6µM* | -3.0% | u | 72.9 | u | 16.4µM*
C[C@@]12C(=O)OC(=O)[C@@]1(C)[C@@H]1CC[C@@H]2O1 | 30.4% | x | 29.9µM* | x | 8.7% | 29.9µM*
CC(=O)Nc1cccc(Oc2ncnc3scc(-c4ccc(C(C)C)cc4)c23)c1 | u | -18.3% | 1.3µM* | -51.7* | -2.2% | 1.16µM*
C=C1CCC[C@]2(C)C[C@H]3OC(=O)C(CN4CCOCC4)[C@H]3C[C@@H]12 (stereo partly specified) | 18.4% | -19.6% | u | -74.3* | 2.3% | u
O=C(CCNS(=O)(=O)c1ccccc1)NNC(=O)COc1ccccc1F | x | 28.8% | 4.6% | 12.3 | x | 13.9%
Cc1cccc(C)c1Nc1c(-c2ccsc2)nc2ccccn12 | x | x | 7.31µM* | x | x | 5.8µM*
CC(=O)NCCNc1ncnc2ccc(-c3ccoc3)cc12 | 18.3% | x | -12.5% | x | -3.1% | -15.3%
CN1CCC(N2CCN(C3CN(C4CCCCC4)S(=O)(=O)C3)CC2)CC1 (stereo unspecified) | x | x | 6.1% | 0.0 | x | 1.1%
COc1cccc(C(=O)Nc2nc3ccccc3s2)c1 | 12.6µM* | u | -5.7% | 0.0 | 14.1µM* | -6.7%
